# Compound activity: PubChem BioAssay, several laboratories
# SENP6 inh = blocks the human protease SENP6. Q9GZR1. Recombinant SENP6 catalytic domain, aminoluciferin luminescence. inhibition, % at 10 µM. hit rate 1.8% among 330,000. AID 2599;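 active = inhibition above about 50% at the single tested dose, limit read from the data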;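 note: plate controls were DMSO wells with enzyme for no effect and DMSO wells lacking enzyme for full effect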
# EBI2 antag = blocks human EBI2 receptor beta-arrestin signaling. hit rate 0.81% among 360,000. inhibition, % at 5 µM. AID 651636. P32249. EBI2 beta-arrestin recruitment, luminescence, 7a,25-OHC stimulated; in the data active = inhibition above about 38%;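 note: enzyme fragment complementation signal reports receptor beta-arrestin coupling in cells; 0% = agonist plus DMSO wells and 100% = wells without agonist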
# Target sequence (P32249 whole entry, looked up, the tested form may be a part): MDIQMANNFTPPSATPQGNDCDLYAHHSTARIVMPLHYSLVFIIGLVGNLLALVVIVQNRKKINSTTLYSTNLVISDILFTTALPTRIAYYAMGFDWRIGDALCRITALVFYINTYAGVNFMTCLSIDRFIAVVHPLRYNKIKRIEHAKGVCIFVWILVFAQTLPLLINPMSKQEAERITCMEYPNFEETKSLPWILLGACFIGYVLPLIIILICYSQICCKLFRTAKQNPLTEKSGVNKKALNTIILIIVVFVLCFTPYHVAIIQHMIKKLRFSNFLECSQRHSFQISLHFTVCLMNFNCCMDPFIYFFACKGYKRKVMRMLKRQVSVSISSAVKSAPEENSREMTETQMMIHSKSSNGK
# SENP8 block-1 = blocks human SENP8 cleavage of Nedd8 substrate | recombinant SENP8, Nedd8 substrate fluorescence | inhibition, % at 20 µM | AID 602440 | hit rate 0.64% among 360,000 | Q96LD8; in the data active = inhibition mostly above about 40%, no sharp cut-off; inactive = mostly below about 27%
# SENP7 block = SENP7 protease inhibition. recombinant SENP7, Z-RLRGG-aminoluciferin luminescence, 40 min. inhibition, % at 5 µM. hit rate 1.5% among 330,000;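 active = inhibition above about 50% at the single test dose, limit read from the data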;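 note: plate controls were DMSO with enzyme for no effect and no enzyme buffer wells for full effect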
# Target sequence (Q9BQF6 706-1050 limits assumed): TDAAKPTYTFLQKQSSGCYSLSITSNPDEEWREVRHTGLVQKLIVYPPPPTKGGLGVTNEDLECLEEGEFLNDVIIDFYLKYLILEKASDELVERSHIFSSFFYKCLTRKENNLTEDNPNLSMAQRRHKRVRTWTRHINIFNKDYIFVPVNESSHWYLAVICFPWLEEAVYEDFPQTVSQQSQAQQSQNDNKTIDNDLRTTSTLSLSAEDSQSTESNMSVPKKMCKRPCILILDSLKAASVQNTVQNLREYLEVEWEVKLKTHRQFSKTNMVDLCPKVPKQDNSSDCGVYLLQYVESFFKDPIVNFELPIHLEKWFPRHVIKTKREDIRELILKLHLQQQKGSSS
# AHR act = activates the human aryl hydrocarbon receptor; P35869; AHR-responsive luciferase reporter cells, luminescence; activation, % at 5 µM; hit rate 2.5% among 320,000; AID 2796; in the data active = activation above about 47%;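 note: 0% = vehicle wells and 100% = reference agonist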
# SENP8 block-2 = SENP8 protease inhibition; Q96LD8; AID 2540; purified SENP8, Z-RLRGG-aminoluciferin cleavage, luminescence; hit rate 1.2% among 330,000; inhibition, % at 10 µM; in the data active = inhibition above about 50%
# EBI2 antag conf = EBI2 (human) antagonism, single concentration confirmation. shares compounds with EBI2 antag. EBI2 beta-arrestin luminescence, 7a,25-OHC antagonism. inhibition, % at 5 µM. hit rate 29% among 2,400;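 active = inhibition of at least 50%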
# EBI2 agonist = EBI2 agonism counter-screen | shares compounds with EBI2 antag | EBI2-expressing cells, agonist mode, luminescence, 60 min; 0% vehicle, 100% 7α,25-dihydroxycholesterol control | activation, % at 5 µM | 2,400 tested, under 10 active | AID 652000;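 active = activation of at least 50%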
# bGal counter = inhibits E. coli beta-galactosidase, counter-screen for EBI2 antagonists | hit rate 1% among 2,400 | inhibition, % at 5 µM | purified beta-galactosidase, luminescent Galacton Star, 15 min | AID 652176 | shares compounds with EBI2 antag;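 active = replicate-average signal at least 3 plate SD below neutral wells, shown as high inhibition, flagging enzyme-inhibiting false positives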;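 note: 0% = DMSO wells with enzyme and 100% = wells lacking enzyme; higher means stronger loss of beta-gal luminescence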
# * marks the source's active call; other numbers are inactive results; x = no result shown. A selection: hits, their analogues and other compounds. The true share with any hit is near 5%.
SMILES,SENP6 inh,EBI2 antag,SENP8 block-1,SENP7 block,AHR act,SENP8 block-2,EBI2 antag conf,EBI2 agonist,bGal counter
Cc1ccc(S(=O)(=O)N[C@@H](C)CO)cc1,x,1.6,27.3,x,x,x,x,x,x
OC[C@@H]1CN(Cc2ccc(F)cc2)C[C@H](n2cnc3c(NC4CC4)ncnc32)O1,x,64.6*,17.9,x,x,x,65.6*,1.1,9.3
O=C(Nc1cccc2ncccc12)c1ccc(F)cc1,13.5,-0.4,7.7,3.1,32.9,3.2,x,x,x
COC(=O)C[C@@H]1C=C[C@@H](NC(=O)c2ccccc2F)[C@@H](CO)O1,x,1.0,20.2,x,x,x,x,x,x
COc1ccccc1/C=C\C(=O)NCC(=O)N/N=C/c1cccc(OC)c1O,-8.8,-1.6,-107.6,-5.0,10.0,-1.0,x,x,x
CC1CCN(C(=O)c2ccc3ccccc3c2)CC1,-16.1,46.3*,13.8,4.1,-1.0,-4.3,48.1,0.3,-0.6
Nc1ccc(Cn2ccc3c4c(N)nc(N)nc4ccc32)cc1,x,-5.1,-292.8,x,x,x,x,x,x
COc1ccc(CCCNC(=O)C2CCC(=O)N(Cc3ccc(Cl)cc3)C2)cc1 (stereo unspecified),-2.9,49.0*,-1.2,-12.7,x,-0.9,24.0,-0.1,9.1
Cc1cc(Oc2nc3ccccn3c(=O)c2/C=C(\C#N)C(=O)NC2CCS(=O)(=O)C2)ccc1Cl (stereo unspecified),-15.0,49.1*,-329.4,-3.2,2.5,-8.8,66.0*,-1.5,-14.1
COc1ccc(CCN2C(=O)COc3ccccc3C2C(=O)NCc2ccccc2)cc1OC (stereo unspecified),x,4.2,8.6,x,x,x,x,x,x
CCc1nnc(NC(=O)c2nc(S(=O)(=O)Cc3cccc(C)c3)ncc2Cl)s1,4.9,28.3,-39.7,-2.6,0.8,-5.0,x,x,x
N#Cc1ccc(C(=O)N2CCN(S(=O)(=O)c3ccc(Cl)s3)CC2)cc1,2.0,55.6*,-3.1,-0.4,-1.1,1.2,30.8,0.4,7.1
O=S(=O)(Nc1cccc(-c2nc3cccnc3s2)c1)c1cccs1,-4.1,-8.7,-140.1,8.1,5.1,-14.4,x,x,x
CCCCCc1ccc(-c2ccc(/C=C/C(N)=O)cc2)nc1,16.7,-3.0,-233.9,-1.0,-9.6,-6.2,x,x,x
CCc1ccc(NC(=O)N2CCC(c3ccccc3)C2)cc1 (stereo unspecified),-6.8,82.5*,29.8,-1.4,3.4,-14.6,63.0*,-0.1,5.8
COc1cccc(OCc2nnc(SCC(=O)N3c4ccccc4Sc4ccc(Cl)cc43)o2)c1,-6.3,52.7*,23.3,1.1,-2.0,0.7,28.2,0.2,-1.0
Cc1cc(C)c(S(=O)(=O)N2CCN(C(=O)CCOc3ccccc3C)CC2)c(C)c1,1.2,81.3*,7.2,6.8,-0.2,1.3,45.6,2.4,7.9
Cc1ccc(C)c(OCCC(=O)N2CCN(S(=O)(=O)c3cc(C)ccc3C)CC2)c1,-9.3,66.3*,5.3,-3.9,6.9,-4.7,44.0,5.4,7.6
CCOc1ccc(NC(=O)N2CCC(c3ccc(C)cc3)C2)cc1 (stereo unspecified),-14.2,80.7*,5.0,-2.9,-1.5,-9.6,55.3*,-0.4,2.6
CCN(CC)S(=O)(=O)c1cccc(NC(=O)c2ccc(Sc3nncn3C)c([N+](=O)[O-])c2)c1,2.7,-3.0,3.5,3.4,5.4,-7.8,x,x,x
O=C(N/N=C/c1cccnc1)c1cc(-c2ccccc2Cl)nc2ccccc12,4.6,-3.8,1.9,4.8,23.5,2.7,x,x,x
O=C(/C=C/c1ccc(Cl)cc1Cl)N1CCN(c2ccccc2[N+](=O)[O-])CC1,-15.4,82.5*,24.5,2.0,6.5,0.0,61.7*,0.8,3.0
Cc1cnccc1CN(C)Cc1cn(C)nc1-c1ccc(Oc2ccccc2)cc1,-3.2,22.8,-3.1,-1.0,8.0,4.4,x,x,x
O=C(CNC(=O)c1ccccc1)Nc1ccsc1C(=O)O,-7.2,-9.1,2.3,2.2,6.7,-0.3,x,x,x
CC1CC(C)CN(C(=O)c2ccc3ccccc3c2)C1 (stereo unspecified),-14.6,9.6,11.2,6.3,-3.5,-14.9,x,x,x
SMILES,SENP6 inh,EBI2 antag,SENP8 block-1,SENP7 block,AHR act,SENP8 block-2,EBI2 antag conf,EBI2 agonist,bGal counter
O=C(/C=C/c1ccc(Cl)cc1Cl)N1CCN(c2ccc([N+](=O)[O-])c(N3CCOCC3)c2)CC1,-16.6,60.6*,22.4,-5.2,0.7,-6.9,15.0,1.2,7.3
CCN(CC)CCSc1nnc2c3cc(C)ccc3n(Cc3ccccc3)c2n1,-10.0,74.1*,31.3,-4.0,3.2,-7.2,51.9*,1.2,-0.6
CN(Cc1ccccc1)C(=O)c1cnc(Cc2c[nH]c3ccccc23)c(I)c1,x,9.4,11.1,x,x,x,x,x,x
O=C(COc1ccc2ccccc2c1)N1CCN(c2ccccc2)CC1,-11.7,50.1*,1.0,-3.5,6.1,-3.0,39.8,-1.0,-18.1
Oc1ccc(C[C@H]2CNC(=S)N2CC2CCCN2C[C@H](Cc2ccc(O)cc2)N2C[C@H](Cc3ccccc3)N(CCc3ccccc3)C2=S)cc1 (stereo partly specified),x,41.9*,4.1,x,x,x,17.0,-0.5,8.0
C[C@@H]1CN([C@H](C)CO)C(=O)c2cccc(NC(=O)NC3CCCCC3)c2O[C@@H]1CN(C)C(=O)Nc1ccc(C(F)(F)F)cc1,-10.9,72.2*,-16.4,-6.2,-0.9,10.0,46.0,-0.8,-11.4
Fc1ccccc1CSc1nnc(-c2cccnc2)o1,15.5,-0.1,22.3,4.1,1.4,5.7,x,x,x
CC(C)N(C(=O)[C@H]1C[C@H](CC(=O)NCC23CC4CC(CC(C4)C2)C3)C(=O)N2CCc3c([nH]c4ccc(Cl)cc34)[C@]12C)C(C)C,x,3.0,-3.0,2.6,x,x,x,x,x
Cc1cccnc1NC(=S)NC(=O)/C=C/c1ccco1,-18.5,-14.5,-6.9,1.4,16.6,-7.0,x,x,x
COc1ccc(Cl)cc1-c1cc(C(=O)NCc2cccc(C(F)(F)F)c2)[nH]n1,x,17.6,22.9,x,x,x,x,x,x
COc1ccc(CCNC(=O)c2cccc(C(=O)NCCc3ccc(OC)cc3)n2)cc1,-6.5,50.0*,11.4,0.4,5.1,-5.0,38.4,-0.3,-23.4
Cc1ccc(S(=O)(=O)N2Cc3ccccc3CC2C(=O)N(C)C)cc1 (stereo unspecified),x,-3.5,10.6,x,x,x,x,x,x
N#CCCn1cc(/C=C(\C#N)c2nc3ccccc3s2)c(-c2ccc(F)cc2)n1,-16.4,45.5*,-33.6,-9.6,11.5,-4.1,33.6,-1.0,-18.6
